The results in this text go back to PubChem BioAssay (NCATS).

Results filed as inconclusive are left out. A call without a number means that no potency is given here. Activity calls are given as the source filed them. The call rests on the fitted dose curve.

One assay in a line: Primary qHTS for inhibitors of MERS-S pseudo-typed particle cell entry (AID 1479149). Further: nearly all actives have a fitted effect of over 60% in size. Conditions: MERS-S pseudotyped particle entry, luciferase; series mostly up to 57.1 µM. A general note: In qHTS, concentration-response curves come from the screen itself.
In the case of `COc1ccc(C(=O)CC(=O)c2ccc(C(C)(C)C)cc2)cc1`, the Potency entry was “inactive”.

In the case of `Cc1c(NC(=O)c2cccnc2)c(=O)n(-c2ccccc2)n1C`, the Potency result was “inactive”.

Consider `Cc1cc(NS(=O)(=O)c2ccc(N)cc2)nc(C)n1`, for which the Potency entry is “inactive”.

For `NC[C@H]1O[C@H](O[C@H]2[C@H](O[C@@H]3O[C@H](CO)[C@@H](O)[C@H]3O)C(O)[C@H](N)C[C@@H]2N)[C@H](N)[C@@H](O)[C@@H]1O` (some centres undefined), the outcome is “inactive [at 11.4 µM]”.

With `Cc1cc(O)cc(C)c1Cl`, the Potency entry is “inactive”.

In the case of `NCC(=O)CCC(=O)O`, the Potency entry was “inactive”.

`Cc1cc(C)c(NC(=O)CN(CC(=O)O)CC(=O)O)c(C)c1Br`: the Potency result was “inactive”.

As to `Cc1cccn2c(=O)c(-c3nnn[nH]3)cnc12`, the Potency result is “inactive”.

Turning to `Cc1cc2c(cc1CC(=O)c1sccc1S(=O)(=O)Nc1onc(C)c1Cl)OCO2`, the Potency result was “inactive”.

For the molecule `NS(=O)(=O)c1cc2c(cc1C(F)(F)F)NC(Cc1ccccc1)NS2(=O)=O` (centres undefined), the Potency entry is “inactive”.

`Cc1ncc([N+](=O)[O-])n1CC(C)O` (centres undefined): the Potency entry is “inactive”.

As to `CCC(C(=O)NC(=O)NC(C)=O)c1ccccc1` (centres undefined), the Potency result was “inactive”.

With `Cc1c(F)c(N2CCNC(C)C2)cc2c1c(=O)c(C(=O)O)cn2C1CC1` (centres undefined), the Potency result was “inactive”.

`CC(C(=O)O)c1ccc(C(=O)c2ccccc2)s1` (centres undefined): the Potency entry is “inactive”.

On to `Cc1cccc(C)c1NC(=O)CC12CCCN1CCC2`, for which the Potency entry was “inactive”.

Take `Cc1cc(O)c2c(O)c3c(O)cccc3cc2c1`: the Potency entry was “inactive”.

Take `N[C@@H](Cc1cc(I)c(Oc2ccc(O)c(I)c2)c(I)c1)C(=O)O`: the Potency result is “inactive”.

Take `CCCC(O)C(CC)CO` (centres undefined): the Potency result is “inactive”.

With `Nc1ccn(C[C@@H](CO)OCP(=O)(O)O)c(=O)n1`, the outcome is “inactive [at 0.573 µM]”.

Regarding `O=C(O)CNC(=O)c1ccccc1`, the Potency result was “inactive”.

As for `Cc1oc(=O)oc1COC(=O)[C@@H]1N2C(=O)[C@@H](NC(=O)[C@H](N)c3ccccc3)[C@H]2SC1(C)C`, the Potency result was “inactive”.

The next assay is described as follows: Primary qHTS for Vero E6 cytotoxicity: counterscreen for inhibitors of SARS-S pseudo-typed particle cell entry (AID 1479150). Conditions: cell viability; series mostly up to 57.1 µM.
Regarding `C[N+]1(C)CCCC(OC(=O)C(O)(c2ccccc2)c2ccccc2)C1` (centres undefined), the Potency result is “inactive”.

On to `COc1ccc2cc1Oc1cc3c(cc1OC)CC[N+](C)(C)[C@H]3Cc1ccc(cc1)Oc1c(OC)c(OC)cc3c1[C@@H](C2)[N+](C)(C)CC3`, for which the Potency entry is “inactive”.

`O=C1c2c(O)cccc2Cc2cccc(O)c21`: the Potency entry was “inactive”.

In the case of `CC(=O)NS(=O)(=O)c1ccc(N)cc1`, the Potency result is “inactive”.

For the molecule `Nc1ccc(S(=O)(=O)Nc2ccc(Cl)nn2)cc1`, the Potency result was “inactive”.

Regarding `CC(C)(O/N=C(\C(=O)N[C@@H]1C(=O)N2C(C(=O)[O-])=C(C[n+]3ccccc3)CS[C@H]12)c1csc(N)n1)C(=O)O`, the Potency result was “inactive”.

`CCCCCCCCCCCCCCCC(=O)OC(C)C`: the Potency result was “inactive”.

Take `CC(=O)SCC(CC(=O)c1ccc(C)cc1)C(=O)O` (centres undefined): the Potency result was “inactive”.

Consider `NC(=O)c1ccccc1O`, for which the Potency result was “inactive”.

Regarding `CC(=O)OCC(=O)[C@@]1(O)[C@H](C)C[C@H]2[C@@H]3CCC4=CC(=O)C=C[C@]4(C)[C@@]3(F)[C@@H](O)C[C@@]21C`, the Potency entry was “inactive”.

On to `CC[N+](CC)(CCNC(=O)C(=O)NCC[N+](CC)(CC)Cc1ccccc1Cl)Cc1ccccc1Cl`, for which the Potency result is “inactive”.

Turning to `CC1(C)O[C@H]2CC(=O)OC[C@]23[C@H]2CC[C@@]4(C)[C@H](c5ccoc5)OC(=O)[C@H]5O[C@]54[C@]2(C)C(=O)C[C@@H]13`, the Potency result was “inactive”.

Take `O=C(O)C(S)C(S)C(=O)O` (centres undefined): the Potency entry was “inactive”.

With `Cn1nnc2c(C(N)=O)ncn2c1=O`, the Potency result is “inactive”.

Turning to `CC(C(=O)O)c1ccc2c(c1)[nH]c1ccc(Cl)cc12` (centres undefined), the Potency entry was “inactive”.

In the case of `Clc1ccc2nsnc2c1NC1=NCCN1`, the Potency result is “inactive”.

With `COc1nccnc1NS(=O)(=O)c1ccc(N)cc1`, the Potency entry is “inactive”.

With `COc1ccc(C(=O)CC(=O)c2ccc(C(C)(C)C)cc2)cc1`, the Potency result is “inactive”.

Regarding `Cc1c(NC(=O)c2cccnc2)c(=O)n(-c2ccccc2)n1C`, the Potency result is “inactive”.

On to `Cc1cc(NS(=O)(=O)c2ccc(N)cc2)nc(C)n1`, for which the Potency result was “inactive”.

As to `NC[C@H]1O[C@H](O[C@H]2[C@H](O[C@@H]3O[C@H](CO)[C@@H](O)[C@H]3O)C(O)[C@H](N)C[C@@H]2N)[C@H](N)[C@@H](O)[C@@H]1O` (some centres undefined), the activity change, negative = cytotoxicity was 0.563% [at 11.4 µM] (inactive).

For the molecule `Cc1cc(O)cc(C)c1Cl`, the Potency entry is “inactive”.

`NCC(=O)CCC(=O)O`: the Potency entry was “inactive”.

As for `Cc1cc(C)c(NC(=O)CN(CC(=O)O)CC(=O)O)c(C)c1Br`, the Potency result was “inactive”.

On to `Cc1cccn2c(=O)c(-c3nnn[nH]3)cnc12`, for which the Potency entry was “inactive”.

For the molecule `Cc1cc2c(cc1CC(=O)c1sccc1S(=O)(=O)Nc1onc(C)c1Cl)OCO2`, the Potency entry is “inactive”.

As to `NS(=O)(=O)c1cc2c(cc1C(F)(F)F)NC(Cc1ccccc1)NS2(=O)=O` (centres undefined), the Potency entry is “inactive”.

In the case of `Cc1ncc([N+](=O)[O-])n1CC(C)O` (centres undefined), the Potency entry is “inactive”.

As for `CCC(C(=O)NC(=O)NC(C)=O)c1ccccc1` (centres undefined), the Potency result was “inactive”.

Take `Cc1c(F)c(N2CCNC(C)C2)cc2c1c(=O)c(C(=O)O)cn2C1CC1` (centres undefined): the Potency entry was “inactive”.

With `CC(C(=O)O)c1ccc(C(=O)c2ccccc2)s1` (centres undefined), the Potency entry was “inactive”.

Regarding `Cc1cccc(C)c1NC(=O)CC12CCCN1CCC2`, the Potency entry was “inactive”.

Regarding `Cc1cc(O)c2c(O)c3c(O)cccc3cc2c1`, the Potency result was “inactive”.

Consider `N[C@@H](Cc1cc(I)c(Oc2ccc(O)c(I)c2)c(I)c1)C(=O)O`, for which the Potency entry was “inactive”.

Consider `CCCC(O)C(CC)CO` (centres undefined), for which the Potency result was “inactive”.

For `Nc1ccn(C[C@@H](CO)OCP(=O)(O)O)c(=O)n1`, the activity change, negative = cytotoxicity was -5.43% [at 0.573 µM] (inactive).

As for `O=C(O)CNC(=O)c1ccccc1`, the Potency entry is “inactive”.

For `Cc1oc(=O)oc1COC(=O)[C@@H]1N2C(=O)[C@@H](NC(=O)[C@H](N)c3ccccc3)[C@H]2SC1(C)C`, the Potency result was “inactive”.
